In PubChem BioAssay AID720597 (Broad Institute, 2013):
Entries with a potency or affinity are not part of this list.

target: NAD-dependent protein deacylase sirtuin-5, mitochondrial (Homo sapiens) (UniProt Q9NXA8); test: blockers of sirtuin-5 peptide desuccinylation – biochemical, fluorescence imaging, cherry-pick, set 6, dose response (AID 720597); settings: Purified SirT5, succinyl-peptide-AMC/trypsin fluorescence; series mostly up to 15 µM; activity change, negative = inhibition: at the top concentration;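 further: lower AMC signal can also come from blocking the trypsin step; 0% = median of neutral control wells and -100% = median of positive control wells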
Sequence (Q9NXA8 whole entry, looked up): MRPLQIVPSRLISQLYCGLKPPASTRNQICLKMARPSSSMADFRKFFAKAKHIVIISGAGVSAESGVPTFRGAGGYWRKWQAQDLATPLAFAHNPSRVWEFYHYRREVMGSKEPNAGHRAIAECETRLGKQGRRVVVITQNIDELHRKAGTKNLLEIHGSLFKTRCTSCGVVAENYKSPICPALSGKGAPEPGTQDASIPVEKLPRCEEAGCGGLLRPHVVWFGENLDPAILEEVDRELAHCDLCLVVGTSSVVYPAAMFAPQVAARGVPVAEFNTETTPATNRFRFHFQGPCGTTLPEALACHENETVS

Activity change, negative = inhibition, inactive:
COc1ccc(S(=O)(=O)N(C)C[C@H]2OCCCC[C@H](C)Oc3ccc(NS(=O)(=O)c4ccc(Cl)cc4)cc3C(=O)N([C@H](C)CO)C[C@H]2C)cc1 -2.51%
CC(C)C#Cc1ccc2c(c1)O[C@@H](CN(C)Cc1ccccn1)[C@H](C)CN([C@H](C)CO)S2(=O)=O 11.1%
O=C(CCN1CCCCC1)N[C@H]1CC[C@@H](CCn2cc(-c3ccc(F)cc3)nn2)O[C@H]1CO -3.15%
C[C@@H]1CCCCO[C@H](CN(C)S(=O)(=O)c2ccc(Cl)cc2)[C@H](C)CN([C@@H](C)CO)C(=O)c2cc(NS(=O)(=O)c3ccc(F)cc3)ccc2O1 -1.53%
C[C@H](O)C#Cc1ccc2c(c1)O[C@H](CN(C)Cc1ccc(-c3ccccc3)cc1)[C@@H](C)CN([C@H](C)CO)S2(=O)=O -21.9% [at 7.5 µM]
C[C@H]1CN([C@@H](C)CO)S(=O)(=O)c2ccc(C#Cc3ccc(F)cc3)cc2O[C@@H]1CN(C)C(=O)NC1CCCCC1 -2.87%
COc1cccc(S(=O)(=O)N(C)C[C@@H]2Oc3ncc(-c4cccc(C(F)(F)F)c4)cc3C(=O)N([C@H](C)CO)C[C@@H]2C)c1 -26.8%
COc1ccc(S(=O)(=O)Nc2ccc3c(c2)C(=O)N([C@H](C)CO)C[C@H](C)[C@@H](CN(C)Cc2ccc(C(F)(F)F)cc2)OCCCC[C@@H](C)O3)cc1 -4.74%
O=C(C[C@@H]1CC[C@@H](NC(=O)Nc2cccc(F)c2)[C@H](CO)O1)NCC1CC1 1.72%
C[C@H]1CN([C@@H](C)CO)C(=O)CCCn2cc(nn2)CO[C@H]1CN(C)Cc1ccccc1 9.33% [at 16 µM]
C[C@H](CO)N1C[C@H](C)[C@H](CN(C)S(=O)(=O)c2ccc(F)cc2)Oc2c(NC(=O)c3nc4ccccc4s3)cccc2C1=O 4.27%
